From PubChem BioAssay AID720504 (National Center for Advancing Translational Sciences (NCATS), 2013)
The campaign covered roughly 360,000 compounds. About 10,000 (2.8%) were called active. Inconclusive results (about 4%) are left out. Calls come from the whole dose curve; as a rule, active = well fitted inhibition curve with a large enough effect; inconclusive = small, poorly fitted or top-dose-only effect; inactive = flat fitted curve, though single readings scatter. The full list was thinned out, with actives kept by preference.

Biological target: Serine/threonine-protein kinase PLK1 (Homo sapiens) (UniProt P53350)
Sequence (P53350 whole entry, looked up, the tested form may be a part): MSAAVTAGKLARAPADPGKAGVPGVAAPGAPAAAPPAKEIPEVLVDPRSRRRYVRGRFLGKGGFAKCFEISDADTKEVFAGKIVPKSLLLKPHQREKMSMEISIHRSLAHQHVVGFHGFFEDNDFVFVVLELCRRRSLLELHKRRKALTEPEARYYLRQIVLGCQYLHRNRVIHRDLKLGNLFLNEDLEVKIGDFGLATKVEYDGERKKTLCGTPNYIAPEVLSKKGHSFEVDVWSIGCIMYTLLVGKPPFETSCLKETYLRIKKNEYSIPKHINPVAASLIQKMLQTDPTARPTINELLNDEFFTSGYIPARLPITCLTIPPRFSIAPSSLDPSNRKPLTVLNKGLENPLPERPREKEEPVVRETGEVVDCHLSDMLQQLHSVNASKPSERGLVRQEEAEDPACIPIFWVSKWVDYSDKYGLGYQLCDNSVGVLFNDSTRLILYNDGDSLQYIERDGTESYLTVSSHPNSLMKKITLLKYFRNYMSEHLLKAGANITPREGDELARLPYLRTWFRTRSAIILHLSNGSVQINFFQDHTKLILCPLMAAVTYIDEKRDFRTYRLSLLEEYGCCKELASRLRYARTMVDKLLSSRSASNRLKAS
Test: qHTS for Inhibitors of PLK1-PDB (polo-like kinase 1 - polo-box domain): Primary Screen; note: nearly all actives have a fitted effect of over 65% in size; for max response, negative = inhibition: series mostly up to about 57 µM
Conditions: Plk1 PBD binding of FITC phosphopeptide, fluorescence polarization
% is set by controls: 0 for no effect and ±100 for the full control effect; potency is the fitted concentration of half-maximal effect.

Structure (SMILES) | Potency | max response, negative = inhibition
CCOC(=O)c1cnc(SCC(=O)NCc2ccco2)nc1N | – | -1.79% (inactive)
Nc1ccc2c(c1)C(O)c1ccc(Cl)cc1-2 (stereo not drawn) | – | -6.61% (inactive)
COc1ccc(NS(=O)(=O)c2ccc(NC(=S)NC(=O)CC(C)C)cc2)cc1 | – | -14.2% (inactive)
CCOC(=O)c1c(C)[nH]c(C)c1C(=O)COC(=O)/C=C/c1cccc([N+](=O)[O-])c1 | – | 1.23% (inactive)
O=C(Nc1ccccc1)c1cc2ccccc2[nH]1 | – | 0% (inactive)
O=C(Nc1ccc(N2CCCCC2)cc1)c1cc(S(=O)(=O)N2CCOCC2)ccc1F | – | 1.97% (inactive)
CN(C)CCCn1c(=O)n(Cc2ccccc2)c(=O)c2c3c(sc21)CCCCC3 | – | -1.79% (inactive)
COc1cccc(/C=C(/CC(=O)Nc2ccc(N3CCOCC3)cc2)c2nc3ccccc3s2)c1 | – | 8.02% (inactive)
COc1cc(-c2nnc(NC(=O)CS(=O)(=O)c3ccc(Cl)cc3)o2)cc(OC)c1OC | – | -18.2% (inactive)
CSc1ccccc1C(=O)Nc1cccc(C(C)=O)c1 | 23.8 µM (active) | –
CCOc1cc(C(=O)OCC(=O)Nc2cccc(C)c2)ccc1OCC(=O)N1CCOCC1 | – | -7.2% (inactive)
CCNC(=S)Nc1ccc2c(c1)c(=O)n(C)n2Cc1ccc(Cl)cc1 | 21.2 µM (active) | –
NC(Cc1ccc(F)cc1)c1csc(Nc2nncc3ccccc23)n1 (stereo not drawn) | – | -1.72% (inactive)
CC(C)Cc1ccc(-c2cc3nc(NCc4cccc(Cl)c4)ccn3n2)cc1 | – | -0.174% (inactive)
Cc1ccc(C)c(NC(=O)C2CCCN2C(=O)OC(C)(C)C)c1 (stereo not drawn) | – | -4.64% (inactive)
Cc1cc(C)c(NC(=S)N2CCCC2C(=O)O)c(C)c1 (stereo not drawn) | 6.7 µM (active) | –
CCOC(=O)N1CCN(C(=O)C[C@@H]2C[C@@]3(C(=O)OC)CCCCC=C3N(CCC3=CCCCC3)C2=O)CC1 | – | 4.13% (inactive)
Fc1ccc(OCc2nn3c(Cn4nnc5ccccc54)nnc3s2)cc1 | 11.9 µM (active) | –
NC(c1ccccc1)c1csc(NC(=O)Nc2cccc(C(F)(F)F)c2)n1 (stereo not drawn) | – | -4.96% (inactive)
O=C(C[C@H]1CC[C@@H](NC(=O)c2ccncc2)[C@@H](CO)O1)NCC1CC1 | – | -5.23% (inactive)
O=C(CN1CCN(Cc2ccccc2)CC1)NC(c1ccccc1)c1ccccc1 | – | -13.1% (inactive)
COc1cc(F)ccc1-c1cc(C(=O)NCC2CCCCC2)[nH]n1 | – | 1.4% (inactive)
CC1(C(=O)Nc2cccc3c2CCCC3)CCN1C(=O)CCc1ccc(Cl)cc1Cl (stereo not drawn) | – | 0.165% (inactive)
COCCOC(=O)c1sc(=S)n(CCOC)c1N | 23.8 µM (active) | –
CCCCC(=O)NNC(=S)NC(=O)C(c1ccccc1)c1ccccc1 | 26.7 µM (active) | –
Cc1cc2cc3n(c2nn1)N=C(Cl)CC3 | – | -3.02% (inactive)
Cc1ccc(NN=Nc2nc3c([nH]2)c(=O)n(C)c(=O)n3C)cc1 | 23.8 µM (active) | –

Structure (SMILES) | Potency | max response, negative = inhibition
O=C(C(=O)N1CCN(c2ccccc2)CC1)c1ccc2c(c1)OCO2 | – | -10.2% (inactive)
CC1CCN(c2ccc3c(c2)S(=O)(=O)c2cc(C(=O)O)ccc2C3=O)CC1 | – | 2.83% (inactive)
CCCOc1ccc(C2C(C(=O)c3ccc(C)o3)=C(O)C(=O)N2CCCn2ccnc2)cc1 (stereo not drawn) | 23.8 µM (active) | –
c1ccc(Cn2nnc3c(NCC4CC4)ncnc32)cc1 | – | -24.2% (inactive)
OC[C@@H]1CN(Cc2ccc(Cl)cc2)C[C@H](n2cnc3c(NCc4ccncc4)ncnc32)O1 | – | -6.44% (inactive)
CSc1ncccc1C(=O)N1CCCC(Nc2ccc(F)c(F)c2)C1 (stereo not drawn) | – | -2.74% (inactive)
CCOC(=O)C1C(C)C(C(C)(C)C)N(S(=O)(=O)c2ccc(C)cc2)C1c1ccccc1 (stereo not drawn) | – | -10.1% (inactive)
CC1(C(=O)Nc2ccc3c(c2)OCCO3)CSCC(=O)N1CCOc1ccccc1 (stereo not drawn) | – | 0.116% (inactive)
N#CCCN1CCN(S(=O)(=O)c2ccc(S(=O)(=O)N3CCCC3)cc2)CC1 | – | -6.31% (inactive)
COc1ccc(C(=O)N2CCCCC2c2cc(C(=O)Nc3ccc(F)c(Cl)c3)no2)cc1 (stereo not drawn) | – | -10.1% (inactive)
CCc1noc(C)c1C(=O)OCC(=O)c1ccc(NC(=O)CC(C)C)cc1 | – | -8.24% (inactive)
Cc1nc2c(OCc3ccc(Cl)cc3Cl)cccn2c1N(C)CC1CC1 | – | -13% (inactive)
CC1(Oc2cccc(F)c2)CCN(Cc2ccccc2OC(F)F)C1 (stereo not drawn) | – | -10.6% (inactive)
COc1ccc(S(=O)(=O)N(C)C)cc1NC(=O)COC(=O)c1n[nH]c2ccccc12 | – | -0.239% (inactive)
CC1CCCC(NC(=O)COC(=O)c2ccccc2C(=O)N(C)C2CCCCC2)C1C (stereo not drawn) | – | -13.1% (inactive)
Cc1cccc(C)c1NC(=S)N1CCCCCC1 | – | -6.23% (inactive)
O=C(O)c1ccccc1CSc1nc2ccccc2s1 | 8.44 µM (active) | –
CC(=O)c1ccccc1NC(=O)COC(=O)C1COc2ccccc2O1 (stereo not drawn) | – | 4.38% (inactive)
O=C(NCc1ccccn1)[C@@H]1CCCN1C(=O)[C@@H]1CCCN1C(=O)c1ccccc1 | – | -3.01% (inactive)
Cc1c(NC(=O)CSc2cccc3cccnc23)c(=O)n(-c2ccccc2)n1C | 16.8 µM (active) | –
CCCCC(=O)N(C)c1c(CC)nc2c(OCc3ccc(S(C)(=O)=O)cc3)cccn12 | – | -6.21% (inactive)
O=C(NCCS(=O)(=O)N1CCN(c2ccccc2F)CC1)c1ccc(Br)o1 | 15 µM (active) | –
O=C1CC(N2CCN(c3ccc(F)cc3)CC2)C(=O)N1c1ccccc1 (stereo not drawn) | – | -2.61% (inactive)
CN(CCc1ccccc1)c1ccc([N+](=O)[O-])cn1 | – | -3.04% (inactive)
O=C(Nc1ccc2c(c1)CCC2)c1cccc(S(=O)(=O)Nc2ccccc2Cl)c1 | – | -7.42% (inactive)
COc1cccc(N2CCN(c3ccc4nnc(CCC(=O)N5CCN(C)CC5)n4n3)CC2)c1 | – | -2.01% (inactive)
